The results in this text go back to PubChem BioAssay (NCATS).

Inconclusive results are not listed. Activity calls are given as the source filed them. Calls come from the whole dose curve; as a rule, active = well fitted curve in the direction sought with a large enough effect; inconclusive = small, poorly fitted or top-dose-only effect, or another doubt; inactive = no such curve, though single readings can be large; an effect the other way counts as inactive or inconclusive.

Assay [1] in a line: qHTS assay for measurement of the activity of small molecule inhibitors on Zika virus induced Caspase-3 activity in human iPSC derived neural progenitor cells (hNPCs) (AID 1224857). Note: nearly all actives have a fitted effect of over 65% in size. The following applies: hNPCs ZIKV-induced caspase-3/7, Caspase-Glo luminescence, 6 h; series mostly up to 45.7 µM. In short, it runs like this:
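Zika virus (2 FFU/cell) infection of human iPSC-derived NPCs, 6 h, following 1 h compound preincubation. Read-out: Caspase-Glo 3/7 luminescence.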
On the technique in general: Quantitative high-throughput screening tests each substance at several concentrations.

The nature of assay [2]: qHTS assay for measurement of the activity of small molecule inhibitors on Zika virus induced Caspase-3 activity in human astrocytoma cells (AID 1224859). The following applies: SNB-19 ZIKV-induced caspase-3/7, luminescence, 6 h; series mostly up to 45.7 µM. Put shortly: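 Caspase activation in ZIKV-infected SNB-19 cells (2 FFU/cell, 6 h) measured by Caspase-Glo 3/7 luminescence after 30 min RT; compound pre-incubated 1 h; normalised to uninfected and infected controls.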

Assay [3] is described as follows: qHTS Screen of the MIPE 4.0 Collection Against Ewings Sarcoma (RDES) (AID 1259252). Note: potency is the fitted concentration of half-maximal effect; nearly all actives have a fitted effect of over 35% in size. The following applies: RD-ES Ewing sarcoma viability, CellTiter-Glo, 48 h; series mostly up to 45.8 µM. Put shortly: (§1)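 After a 4 h attachment period in RPMI/5% FBS, cells were pin-dosed with test compounds; DMSO served as negative and 9.2 uM bortezomib (final) as positive control. Luminescent CellTiter-Glo signal at 48 h defined viability.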

Assay [4] in a line: qHTS Screen of the MIPE 4.0 Collection Against Ewings Sarcoma (TC71) (AID 1259253). Note: potency is the fitted concentration of half-maximal effect; nearly all actives have a fitted effect of over 40% in size. The following applies: TC71 Ewing sarcoma viability, CellTiter-Glo, 48 h; series mostly up to 45.8 µM. In short, it runs like this: as §1
A short description of assay [5]: qHTS Screen of the MIPE 4.0 Collection Against Ewings Sarcoma (EW8) (AID 1259255). Note: potency is the fitted concentration of half-maximal effect; nearly all actives have a fitted effect of over 35% in size. Conditions: EW8 Ewing sarcoma viability, CellTiter-Glo, 48 h; series mostly up to 45.8 µM. Put shortly:
as §1

A short description of assay [6]: qHTS Screen of the MIPE 4.0 Collection Against Ewings Sarcoma (TC32) (AID 1259256). Note: potency is the fitted concentration of half-maximal effect; nearly all actives have a fitted effect of over 45% in size. The following applies: TC32 Ewing sarcoma viability, CellTiter-Glo, 48 h; series mostly up to 45.8 µM. In short, it runs like this: as §1
Assay [7] is described as follows: Identifying Small Molecule Inhibitors of Pancreatic Cancer Stem Cells (SN12C, Adherent) (AID 1259358).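 Note: potency is the fitted concentration of half-maximal effect; cell survival measured after 48 h of compound exposure.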 The following applies: viability/growth inhibition; series mostly up to 46.1 µM. Put shortly: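 Adherent (2D) versus sphere (3D) formats; spheres generated 14 d in SCM beforehand. Compound transferred by pin tool after 4 h, 48 h incubation, CellTiter-Glo endpoint.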

Assay [8] is described as follows: Identifying Small Molecule Inhibitors of Pancreatic Cancer Stem Cells (Panc1, Spheroid) (AID 1259359).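 Note: potency is the fitted concentration of half-maximal effect; compound exposure lasted 48 h before reading.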 Conditions: Panc1 spheroid cancer stem cell viability; series mostly up to 46.1 µM. Put shortly:
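Monolayer and spheroid cultures are compared. Spheroids form over 14 days in stem cell medium on hydrogel-coated low-attachment plates, then are exposed to compound for 48 h before CellTiter-Glo luminescence.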

Regarding `O=C(O)c1ccc2cc(-c3ccc(O)c(C45CC6CC(CC(C6)C4)C5)c3)ccc2c1`, the Potency entry in assay [1] and in assay [2] was “inactive” in each case. In addition, the Potency in assay [3] is 1.32 µM (active); in assay [4] it was 590 nM (active); in assay [5], 1.66 µM (active); in assay [6], 372 nM (active); in assay [7], 2.64 µM (active).

Turning to `Cn1cc(-c2[nH]c3cc(NC(=O)[C@H](N)C4CCCCC4)cc4c3c2C=NNC4=O)cn1`, the Potency entry in assay [1] and in assay [2] was “inactive” in each case. Also, the Potency in assay [3] is 0.833 µM (active); in assay [4], 590 nM (active); in assay [5], 0.372 µM (active); in assay [6], 372 nM (active); in assay [7] it was 14.8 µM (active).

As for `COc1cc2ncnc(Nc3ccc(F)c(Cl)c3)c2cc1NC(=O)C=CCN1CCCCC1`, the Potency result in assay [1] and in assay [2] was “inactive” throughout. The Potency in assay [3] is 16.6 µM (active); in assay [4], 2090 nM (active); in assay [5] it was 4.69 µM (active); in assay [6], 2960 nM (active); in assay [7], 20.9 µM (active); in assay [8], 23.5 µM (active).
